Hits are enriched below; roughly 1.6% of the tested compounds scored in any of these assays.
KCNQ2 enhance = KCNQ2 (rat) channel potentiation; CHO-K1 KCNQ2, FluxOR thallium flux fluorescence; hits give high values; hit rate 0.54% among 310,000; B-score at 10 µM;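 active = fluorescence ratio B-score at least 3 SD of library B-scores, with initial fluorescence B-score within 3 of them, cut at about 5.3 in these data; same plate scores as AID 2156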;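 note: B-score of peak minus minimum over baseline fluorescence ratio after K+ and Tl+ stimulus; positive B-score means potentiation of KCNQ2 with more thallium influx and brighter signal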
Target sequence (O88943 whole entry, looked up): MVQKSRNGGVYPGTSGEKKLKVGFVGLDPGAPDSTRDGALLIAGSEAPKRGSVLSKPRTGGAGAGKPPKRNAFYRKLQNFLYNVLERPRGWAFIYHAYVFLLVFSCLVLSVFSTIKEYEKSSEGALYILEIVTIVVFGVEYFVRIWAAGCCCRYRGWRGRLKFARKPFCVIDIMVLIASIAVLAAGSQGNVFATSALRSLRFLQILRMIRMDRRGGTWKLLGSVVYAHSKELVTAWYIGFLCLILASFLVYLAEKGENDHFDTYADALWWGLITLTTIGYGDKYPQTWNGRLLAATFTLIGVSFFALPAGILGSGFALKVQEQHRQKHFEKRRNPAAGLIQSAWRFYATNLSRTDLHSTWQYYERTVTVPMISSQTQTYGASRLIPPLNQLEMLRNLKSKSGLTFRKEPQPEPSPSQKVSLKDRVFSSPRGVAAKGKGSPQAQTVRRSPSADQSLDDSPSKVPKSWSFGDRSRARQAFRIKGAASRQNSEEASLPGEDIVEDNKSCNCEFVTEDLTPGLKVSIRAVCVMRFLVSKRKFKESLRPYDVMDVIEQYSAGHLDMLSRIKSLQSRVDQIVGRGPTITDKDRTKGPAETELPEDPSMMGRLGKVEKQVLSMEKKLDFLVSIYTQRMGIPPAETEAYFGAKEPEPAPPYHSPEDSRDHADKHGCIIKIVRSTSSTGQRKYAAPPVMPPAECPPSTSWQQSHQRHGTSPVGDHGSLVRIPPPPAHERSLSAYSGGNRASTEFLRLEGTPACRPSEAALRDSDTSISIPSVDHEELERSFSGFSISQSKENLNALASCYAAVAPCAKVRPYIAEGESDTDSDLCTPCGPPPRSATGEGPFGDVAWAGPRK
KCNQ2 block = KCNQ2 (rat) channel inhibition; O88943; CHO-K1 KCNQ2, FluxOR thallium flux, 20 min; hits give low values; B-score at 10 µM; hit rate 1.1% among 310,000; AID 2156;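 active = fluorescence ratio B-score at most minus 3 library SDs, with starting brightness B-score within 2 library SDs, cut at about -5.5 in these data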
* hit, by the source's call; i = inactive; nt = not tested or not shown.

SMILES | KCNQ2 enhance | KCNQ2 block
CCOC(=O)CCNC(=O)c1ccc2nc(C3CCCCC3)oc2c1 | 2 | i
OC1(c2ccc(Cl)cc2)CN(c2ccccc2)C2=[N+]1CCS2 (configuration not stated) | -7.2 | -7.2*
COc1ccc(NC(=O)CSc2nnc(NC(=O)c3ccco3)s2)cc1OC | 0.61 | i
CN(C)S(=O)(=O)c1ccc(C(=O)Nc2ccn(C)n2)cc1 | nt | i
COc1ccc(CCN2C(=O)CSC2=S)cc1OC | 0.34 | i
O=C1N(c2ccccc2)c2ccccc2C1(Cc1ccncc1)Cc1ccncc1 | -5.6 | -5.6*
COc1cccc(C2=NN(C(=O)c3cccs3)C(O)(C(F)(F)F)C2)c1 (configuration not stated) | nt | i
Cc1cc(C)n(CCC(=O)Nc2cccc(F)c2)n1 | nt | i
COc1ccccc1N1CCN(CCN2C(=O)C3CCCN3C2=O)CC1 (configuration not stated) | nt | i
COC(=O)/C(=C\c1ccc2c(c1)c1ccccc1n2C)NC(=O)c1ccccc1 | -7.6 | -7.6*
CSCC[C@H](NC(=O)CC(C)(C)C)c1nc2ccccc2[nH]1 | nt | i
Cc1cc(=O)[nH]c2ccccc12 | nt | i
Cc1ccc(C(C(=O)NC(C)(C)C)N(Cc2ccccc2)C(=O)c2snc(C(N)=O)c2N)o1 (configuration not stated) | 0.03 | i
Cc1ccc(-c2nnn(CC(=O)N(CCN3CCOCC3)C(C(=O)NC(C)(C)C)c3ccc(C)o3)n2)cc1 (configuration not stated) | -6 | -6*
CC1CCc2c(C(=O)Nc3cccc(-c4nn[nH]n4)c3)csc2C1 (configuration not stated) | 1.7 | i
CC1(C)C(=O)OC(c2ccc([N+](=O)[O-])cc2)C(C)(C)C1=O (configuration not stated) | nt | i
O=C(Nc1nc2ccc(Cl)cc2s1)C1CC1 | 0.82 | i
S=C(NCc1ccccc1)Nc1cccc2ccccc12 | 1.6 | i
CCOc1ccc(-c2nc(C#N)c(N3CCN(Cc4ccccc4)CC3)o2)cc1 | -6.2 | -6.2*
Cc1ccc(CN2CCC(c3cc(-c4ccc(Cl)cc4)n[nH]3)CC2)cc1 | nt | i
COC(=O)C1=C(Cn2cnc3ccccc32)NC(=O)NC1c1cc(C)ccc1C (configuration not stated) | 1.1 | i
N#C/C(=C\c1c(Oc2ccccc2F)nc2ccccn2c1=O)C(=O)NC1CCS(=O)(=O)C1 (configuration not stated) | nt | i
CCn1c(SCC(=O)c2ccc(Cl)cc2)nnc1-c1cccs1 | 0.11 | i
COc1ccc2[nH]c3c(c2c1)CCN1C(=O)N([C@@H](C)C(=O)NCCc2ccc(F)cc2)C(=O)[C@]31C | -7 | -7*
CC(C)(C)NC(=S)NCc1ccncc1 | 0.47 | i
SMILES | KCNQ2 enhance | KCNQ2 block
COCCN1C(=O)/C(=C/c2ccc(OCc3ccc(C(=O)O)cc3)c(OC)c2)SC1=Nc1ccccc1 | -6.1 | -6.1*
O=C(NCCCN1CCOCC1)NC12CC3CC(CC(C3)C1)C2 | nt | i
O=C(NCc1ccco1)c1nn2c(C(F)(F)F)cc(-c3cccs3)nc2c1Br | -6.8 | -6.8*
COc1ccc(CCC(C)N2CCC(CO)(Cc3ccccc3)CC2)cc1 (configuration not stated) | 1.2 | i
CC(C)(C)c1ccc(S(=O)(=O)NCCc2ccncc2)cc1 | nt | i
CCn1c(C)c(C)c2cc(C(=O)Nc3cccc(Cl)c3)ccc21 | -6.6 | -6.6*
CCOc1cc(NC(=S)Nc2ccccc2OC)c(OCC)cc1NC(=O)c1ccccc1C | -5.7 | -5.7*
COC(=O)c1cn(NC(=O)c2cc([N+](=O)[O-])ccc2F)c(=O)c2ccccc12 | nt | i
COc1cccc(CN2CCN(S(=O)(=O)c3ccc(Cl)s3)CC2)c1 | nt | i
O=C(Nc1nnc(SCC(=O)N2CCOCC2)s1)c1ccccc1 | nt | i
CCCCC(=Nc1ccccc1OC)C1=C(O)CC(c2ccccc2)CC1=O (configuration not stated) | -6.5 | -6.5*
COc1cc(C2=NOC(C(=O)N3CCN(c4ccc(F)cc4)CC3)C2)cc(OC)c1OC (configuration not stated) | nt | i
O=C(CSc1nnc(Cc2cccs2)n1C1CCCCC1)N1CCCc2ccccc21 | -6.5 | -6.5*
COc1ccc(-c2nn(-c3ccccc3)cc2C(=O)NCC(c2cccs2)N2CCOCC2)cc1 (configuration not stated) | nt | i
COc1cccc(CN(C)C(=O)CCN(c2ccccc2)S(=O)(=O)c2ccc(C)cc2)c1OC | nt | i
CN(C)C(CNC(=O)c1ccc(C(=O)c2ccccc2)cc1)c1ccccc1 (configuration not stated) | nt | i
COc1ccc(C(CNC(=O)c2ccc(-c3cccc(C(F)(F)F)c3)o2)N2CCOCC2)cc1 (configuration not stated) | nt | i
CC(=O)c1ccc(NC(=O)C(C)OC(=O)c2cccc(-n3cnnn3)c2)cc1 (configuration not stated) | 0.27 | i
C(=N\N(c1ccccc1)c1ccccc1)/c1ccccn1 | -6.2 | -6.2*
CSc1cccc(NC(=S)NCCCN2CCN(c3ccc(F)cc3)CC2)c1 | nt | i
CCn1c(=O)n(CCOC)c(=O)c2c3c(sc21)CCCC3 | 0.3 | i
COc1ccc(C(=O)N/C=C/n2cnc3cc(C(F)(F)F)ccc32)cc1 | nt | i
CCCCCC(=O)N/N=C/c1ccco1 | 7.2* | i
Cc1cccc(C(=O)Nc2nnc(C3=COCCO3)o2)c1 | 18* | i
CC1CCc2c(sc3ncnc(SC(C)C(=O)NCC4CCCO4)c23)C1 (configuration not stated) | 0.6 | i
SMILES | KCNQ2 enhance | KCNQ2 block
C=CCN(c1cccc(C(F)(F)F)c1)S(=O)(=O)c1cccc(C(=O)OCC(=O)Nc2ccccc2)c1 | 7.5* | i
CCN(CC)c1ccc(Nc2nc(N3CCOCC3)c3ccccc3n2)cc1 | nt | i
CCOCCCn1c(C)nc2c(c1=O)c1nc3ccccc3nc1n2CCC1=CCCCC1 | -5.8 | -5.8*
O=C(CCCOc1ccc(Cl)cc1Cl)NCCc1ccccn1 | 1.1 | i
O=C(C1CC1)N(CCN(Cc1ccccc1)C(=O)C1CC1)Cc1ccccc1 | -7.1 | -7.1*
CCOc1ccc(S(=O)(=O)NC(Cc2c[nH]c3ccccc23)C(=O)O)cc1 (configuration not stated) | nt | i
CCC(C(=O)N1CCN(c2cccc(Cl)c2)CC1)c1ccccc1 (configuration not stated) | -5.6 | -5.6*
O=C(CNS(=O)(=O)c1ccc(Br)s1)NCc1ccc(F)cc1 | -5.9 | -5.9*
Cc1ccc(F)cc1NC(=O)CCOc1ccccc1 | nt | i
Cc1ccc(-c2nc3ccccc3c(=O)n2NC(=O)COc2ccccc2)cc1 | -6.8 | -6.8*
COc1ccc(CC(=O)OCN2C(=O)c3ccccc3C2=O)cc1OC | nt | i
O=C(COC(=O)C1CCN(c2ccc(C(F)(F)F)cn2)CC1)c1ccc(F)cc1 | nt | i
Oc1c(CN2CCCCC2)cc(Br)c2cccnc12 | 8.4* | i
O=C1CC(=O)N(CCc2ccccc2)C(=O)N1CCc1ccccc1 | 2.8 | i
Cc1ccc(C(C[N+](=O)[O-])n2nc(C)cc2C)cc1 (configuration not stated) | -7.4 | -7.4*
CCOC(=O)c1nc(C)nc(Sc2n[nH]c(-c3ccccc3)n2)c1C | 1.4 | i

Bioassay records deposited in PubChem by Johns Hopkins Ion Channel Center.
